# ± gives the standard deviation of the averaged measurements.
# Experiments:
# Experiment in all cases: promoter activity interaction Z-score (Lux/OD deviation from empty-vector control); higher = stronger promoter induction by the compound
# [1] = test system: E. coli BW25113 acrABp lux reporter
# Summary of the method: (§1)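 E. coli BW25113, as wild type or one of three single-gene deletion strains, carried low-copy luxCDABE promoter reporters and grew in 40 µl LB Lennox in 384-well plates at 37°C, with OD600 and luminescence read every 30 min for 12 h. Each compound was run at four 1:2 dilutions in biological duplicates, integration spanned 0–8 h for wild type and 1–9 h for deletion strains, and wells under 10% of the median growth value were dropped. The score is the Z-transformed residual of growth-normalised luminescence fitted against a control.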
# [2] = test system: E. coli BW25113 marRABp lux reporter
# Summary of the method: as §1
# [3] = test system: E. coli BW25113 micFp lux reporter
# Summary of the method: as §1
# [4] = test system: E. coli BW25113 ompFp lux reporter
# Summary of the method: as §1
# [5] = test system: E. coli BW25113 robp lux reporter
# Summary of the method: as §1
# [6] = test system: E. coli BW25113 soxSp lux reporter
# Summary of the method: as §1
# [7] = test system: E. coli BW25113 tolCp lux reporter
# Summary of the method: as §1
# [8] = 14.6 µg/ml, genetic background: wild type
# [9] = 14.6 µg/ml, genetic background: ΔmarA
# [10] = 14.6 µg/ml, genetic background: Δrob
# [11] = 14.6 µg/ml, genetic background: ΔsoxS
# [12] = 29.3 µg/ml, genetic background: wild type
# [13] = 29.3 µg/ml, genetic background: ΔmarA
# [14] = 29.3 µg/ml, genetic background: Δrob
# [15] = 29.3 µg/ml, genetic background: ΔsoxS
# [16] = 58.6 µg/ml, genetic background: wild type
# [17] = 58.6 µg/ml, genetic background: ΔmarA
# [18] = 58.6 µg/ml, genetic background: Δrob
# [19] = 58.6 µg/ml, genetic background: ΔsoxS
# [20] = 117.2 µg/ml, genetic background: wild type
# [21] = 117.2 µg/ml, genetic background: ΔmarA
# [22] = 117.2 µg/ml, genetic background: Δrob
# [23] = 117.2 µg/ml, genetic background: ΔsoxS
compound,measurement,setting,value
c1ccc2[nH]ccc2c1 [Indole],promoter activity interaction Z-score,[1]; [8],0.275 ± 0.27
same,promoter activity interaction Z-score,[1]; [9],0.599 ± 0.24
same,promoter activity interaction Z-score,[1]; [10],0.275 ± 0.17
same,promoter activity interaction Z-score,[1]; [11],0.000826 ± 0.08
same,promoter activity interaction Z-score,[1]; [12],0.165 ± 0.071
same,promoter activity interaction Z-score,[1]; [13],0.0409 ± 0.28
same,promoter activity interaction Z-score,[1]; [14],0.281 ± 0.18
same,promoter activity interaction Z-score,[1]; [15],0.463 ± 0.32
same,promoter activity interaction Z-score,[1]; [16],-0.112 ± 0.29
same,promoter activity interaction Z-score,[1]; [17],0.00303 ± 0.77
same,promoter activity interaction Z-score,[1]; [18],-0.21 ± 0.23
same,promoter activity interaction Z-score,[1]; [19],-0.312 ± 0.055
same,promoter activity interaction Z-score,[1]; [20],0.167 ± 0.52
same,promoter activity interaction Z-score,[1]; [21],-0.375 ± 0.025
same,promoter activity interaction Z-score,[1]; [22],-0.278 ± 0.012
same,promoter activity interaction Z-score,[1]; [23],0.0661 ± 0.25
same,promoter activity interaction Z-score,[2]; [8],0.304 ± 0.29
same,promoter activity interaction Z-score,[2]; [9],0.3765 ± 0.00083
same,promoter activity interaction Z-score,[2]; [10],0.103 ± 0.22
same,promoter activity interaction Z-score,[2]; [11],0.259 ± 0.025
same,promoter activity interaction Z-score,[2]; [12],0.16 ± 0.016
same,promoter activity interaction Z-score,[2]; [13],0.41 ± 0.022
same,promoter activity interaction Z-score,[2]; [14],0.118 ± 0.27
same,promoter activity interaction Z-score,[2]; [15],0.258 ± 0.2
same,promoter activity interaction Z-score,[2]; [16],0.085 ± 0.049
same,promoter activity interaction Z-score,[2]; [17],-0.158 ± 0.041
same,promoter activity interaction Z-score,[2]; [18],-0.0769 ± 0.035
same,promoter activity interaction Z-score,[2]; [19],-0.0326 ± 0.017
same,promoter activity interaction Z-score,[2]; [20],0.965 ± 0.34
same,promoter activity interaction Z-score,[2]; [21],0.558 ± 0.15
same,promoter activity interaction Z-score,[2]; [22],0.0948 ± 0.28
same,promoter activity interaction Z-score,[2]; [23],0.629 ± 0.47
same,promoter activity interaction Z-score,[3]; [8],-0.0516 ± 0.12
same,promoter activity interaction Z-score,[3]; [9],0.0327 ± 0.011
same,promoter activity interaction Z-score,[3]; [10],0.00243 ± 0.044
same,promoter activity interaction Z-score,[3]; [11],0.0247 ± 0.094
same,promoter activity interaction Z-score,[3]; [12],-0.0146 ± 0.021
same,promoter activity interaction Z-score,[3]; [13],-0.0163 ± 0.074
same,promoter activity interaction Z-score,[3]; [14],0.00613 ± 0.19
same,promoter activity interaction Z-score,[3]; [15],0.586 ± 0.069
same,promoter activity interaction Z-score,[3]; [16],0.0628 ± 0.13
same,promoter activity interaction Z-score,[3]; [17],-0.00313 ± 0.016
same,promoter activity interaction Z-score,[3]; [18],-0.138 ± 0.18
same,promoter activity interaction Z-score,[3]; [19],0.204 ± 0.28
same,promoter activity interaction Z-score,[3]; [20],0.516 ± 0.39
same,promoter activity interaction Z-score,[3]; [21],-0.0638 ± 0.0022
same,promoter activity interaction Z-score,[3]; [22],0.0554 ± 0.19
same,promoter activity interaction Z-score,[3]; [23],0.622 ± 0.087
same,promoter activity interaction Z-score,[4]; [8],0.322 ± 0.069
same,promoter activity interaction Z-score,[4]; [9],0.511 ± 0.0093
same,promoter activity interaction Z-score,[4]; [10],0.571 ± 0.51
same,promoter activity interaction Z-score,[4]; [11],0.225 ± 0.49
same,promoter activity interaction Z-score,[4]; [12],0.195 ± 0.09
same,promoter activity interaction Z-score,[4]; [13],0.309 ± 0.31
same,promoter activity interaction Z-score,[4]; [14],0.788 ± 0.39
same,promoter activity interaction Z-score,[4]; [15],0.734 ± 0.24
same,promoter activity interaction Z-score,[4]; [16],0.0808 ± 0.21
same,promoter activity interaction Z-score,[4]; [17],-0.0711 ± 0.22
same,promoter activity interaction Z-score,[4]; [18],-0.121 ± 0.61
same,promoter activity interaction Z-score,[4]; [19],-0.221 ± 0.36
same,promoter activity interaction Z-score,[4]; [20],0.63 ± 0.055
same,promoter activity interaction Z-score,[4]; [21],0.332 ± 0.29
same,promoter activity interaction Z-score,[4]; [22],0.341 ± 0.29
same,promoter activity interaction Z-score,[4]; [23],0.406 ± 0.096
same,promoter activity interaction Z-score,[5]; [8],0.568 ± 0.58
same,promoter activity interaction Z-score,[5]; [9],1.11 ± 0.29
same,promoter activity interaction Z-score,[5]; [10],0.842 ± 0.094
same,promoter activity interaction Z-score,[5]; [11],0.694 ± 0.19
same,promoter activity interaction Z-score,[5]; [12],0.773 ± 0.055
same,promoter activity interaction Z-score,[5]; [13],1.1 ± 0.014
same,promoter activity interaction Z-score,[5]; [14],0.598 ± 0.34
same,promoter activity interaction Z-score,[5]; [15],0.773 ± 0.2
same,promoter activity interaction Z-score,[5]; [16],-0.0581 ± 0.17
same,promoter activity interaction Z-score,[5]; [17],0.148 ± 0.5
same,promoter activity interaction Z-score,[5]; [18],0.569 ± 0.13
same,promoter activity interaction Z-score,[5]; [19],0.0833 ± 0.58
same,promoter activity interaction Z-score,[5]; [20],0.0933 ± 0.09
same,promoter activity interaction Z-score,[5]; [21],0.0401 ± 0.093
same,promoter activity interaction Z-score,[5]; [22],-0.335 ± 0.55
same,promoter activity interaction Z-score,[5]; [23],0.0103 ± 0.36
same,promoter activity interaction Z-score,[6]; [8],0.0112 ± 0.045
same,promoter activity interaction Z-score,[6]; [9],-0.0857 ± 0.076
same,promoter activity interaction Z-score,[6]; [10],-0.0709 ± 0.072
same,promoter activity interaction Z-score,[6]; [11],0.0403 ± 0.38
same,promoter activity interaction Z-score,[6]; [12],-0.034 ± 0.11
same,promoter activity interaction Z-score,[6]; [13],0.0579 ± 0.018
same,promoter activity interaction Z-score,[6]; [14],-0.0043 ± 0.038
same,promoter activity interaction Z-score,[6]; [15],0.238 ± 0.052
same,promoter activity interaction Z-score,[6]; [16],-0.0963 ± 0.0079
same,promoter activity interaction Z-score,[6]; [17],-0.00367 ± 0.068
same,promoter activity interaction Z-score,[6]; [18],-0.169 ± 0.082
same,promoter activity interaction Z-score,[6]; [19],-0.175 ± 0.24
same,promoter activity interaction Z-score,[6]; [20],-0.134 ± 0.044
same,promoter activity interaction Z-score,[6]; [21],-0.1992 ± 0.0019
same,promoter activity interaction Z-score,[6]; [22],-0.22 ± 0.15
same,promoter activity interaction Z-score,[6]; [23],-0.0773 ± 0.035
same,promoter activity interaction Z-score,[7]; [8],0.801 ± 1.5
same,promoter activity interaction Z-score,[7]; [9],0.744 ± 0.49
same,promoter activity interaction Z-score,[7]; [10],-0.506 ± 0.39
same,promoter activity interaction Z-score,[7]; [11],-0.474 ± 0.23
same,promoter activity interaction Z-score,[7]; [12],-0.36 ± 0.35
same,promoter activity interaction Z-score,[7]; [13],0.821 ± 1.3
same,promoter activity interaction Z-score,[7]; [14],0.287 ± 0.068
same,promoter activity interaction Z-score,[7]; [15],2.02 ± 0.35
same,promoter activity interaction Z-score,[7]; [16],-0.246 ± 0.9
same,promoter activity interaction Z-score,[7]; [17],0.0426 ± 0.17
same,promoter activity interaction Z-score,[7]; [18],-0.244 ± 0.44
same,promoter activity interaction Z-score,[7]; [19],1.06 ± 0.6
same,promoter activity interaction Z-score,[7]; [20],-0.0345 ± 0.59
same,promoter activity interaction Z-score,[7]; [21],-0.841 ± 0.13
same,promoter activity interaction Z-score,[7]; [22],-1.12 ± 0.97
same,promoter activity interaction Z-score,[7]; [23],-0.0289 ± 0.16

# Source: the supplement of paper PMC12282887
